Screening data deposited in PubChem by several laboratories.
Compounds with a hit are over-represented: about 2.8% of the library has one in this group of screens.
TWEAK-Fn14 inh: blocks TWEAK-Fn14 interaction in a reporter cell assay | inhibition, % at 10 µM | AID 1159606 | TWEAK-stimulated Fn14 reporter cells, luciferase luminescence, 8 h | 2% of 360,000 active; in the data active = inhibition above about 50%
EWS-Fli block: blocks EWS/Fli oncoprotein-driven transcription. A673 NR0B1-luciferase reporter, viability-normalised. inhibition, % at 12.6 µM. 0.67% of 350,000 active;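 active = mean inhibition of at least 50% after viability correction, with every replicate also passing that limit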;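 note: firefly luciferase signal divided by Alamar Blue viability fluorescence both relative to DMSO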
PAX8 reporter: lowers PAX8-driven luciferase in RMG-I cells; AID 652154; RMG-I TPO-luciferase reporter, SteadyGlo, 24 h; inhibition, % at 12.6 µM; 1.2% of 360,000 active;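 active = mean replicate inhibition at least 60% with every replicate also reaching 60%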;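 note: luciferase light reporting Pax8 driven TPO promoter activity; plate controls were median of neutral control wells for no effect and mitoxantrone controls for full effect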
LGR2 inh: inhibitors of bursicon-induced Drosophila LGR2 receptor cAMP signaling; HEK293 LGR2, CRE-luciferase, bursicon-stimulated, 4 h; inhibition, % at 9.99 µM; 0.35% of 380,000 active;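 active = drop in luminescence signal, shown as inhibition above about 50% in the replicate tests, limit read from the data, passing the limit was not always enough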;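 note: agonist challenge used bursicon conditioned medium at about half maximal strength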
TROY signal inh: blocks TROY-dependent signaling in reporter cells | Q293 LMP1-TROYcd NF-kB luciferase reporter, 4 h | inhibition, % at 10 µM | 0.98% of 360,000 active | AID 1347056;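 active = compounds whose plate-normalised and pattern-corrected inhibition of the luciferase reporter signal at the single screening dose is 50% or more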
* hit, by the source's call; ? = inconclusive; · = no result shown; ! = a repeat was not active.

SMILES | TWEAK-Fn14 inh | EWS-Fli block | PAX8 reporter | LGR2 inh | TROY signal inh
CN(Cc1ccccc1)Cc1c(O)ccc2ccccc12 | 15.8 | 12.3 | 2.2 | -1.7 | -1.6
COCC(=O)N(C)C[C@@H]1Oc2ncc(C#CCC3CCCC3)cc2C(=O)N([C@@H](C)CO)C[C@H]1C | · | -5.9 | · | -8.7 | ·
COc1ccc(C(=O)N2CCCc3ccccc32)cc1Br | -8.6 | -3.6 | 7.0 | · | 18.9
c1ccc2cc(CCO[C@H]3CCCCO3)ncc2c1 | 66.5* | 36.4 | -12.3 | 55.3* | 10.2
Cc1csc(NC(=O)C2CC(=O)N(c3ccc4c(c3)OCCO4)C2)n1 (stereo unspecified) | -7.2 | -0.4 | 8.5 | -10.5 | -21.7
N#Cc1ccc(-c2ccc(C3[C@@H]4CN(C(=O)C5CCCC5)C[C@H]3N4)cc2)cc1 (stereo partly specified) | · | 2.9 | · | 6.1 | ·
Cc1ccc(C(=O)COC(=O)C2CCC2)cc1 | -10.9 | · | · | · | -43.7
CCCS(=O)(=O)N1CCN(C(=O)c2ccco2)CC1 | 77.1* | · | 12.2 | · | 12.9
COc1ccc(/C=C/C(=O)c2ccc([N+](=O)[O-])o2)cc1OC | · | 62.2* | 111.6* | 98.7* | ·
CCN(CC)S(=O)(=O)c1ccc(/C=C/C(=O)Nc2ccc(F)cc2F)cc1 | 75.9* | 3.8 | -17.4 | -6.8 | 3.1
COc1cc2c(c(OC)c1OC)CC(=O)N(C)CC2 | -7.3 | · | · | -3.4 | 7.6
COc1ccc(CN(C)C[C@@H]2OCCCC[C@H](C)Oc3ccc(NS(=O)(=O)c4ccc(OC)cc4)cc3C(=O)N([C@@H](C)CO)C[C@@H]2C)cc1 | · | 69.5* | -8.6 | 4.7 | ·
C[C@H]1CN([C@@H](C)CO)S(=O)(=O)c2ccc(/C=C/c3ccccc3)cc2O[C@H]1CN(C)C(=O)NC1CCCCC1 | 27.0 | 5.1 | 70.2*! | -13.9 | 22.2
CC(=O)Nc1sc(N/N=C\c2ccccc2)nc1-c1cccs1 | -12.6 | -11.3 | -12.2 | -1.4 | -26.6
CCCCNc1c(-c2ccc(OC)c(Sc3ccc(OC)cc3)c2)nc2cnccn12 | 12.5 | 20.2 | 5.3 | -13.9 | -13.5
C[C@@H]1CN([C@H](C)CO)C(=O)c2cccc(NC(=O)Nc3ccc(F)cc3)c2O[C@@H]1CN(C)CC1CC1 | · | -12.6 | 0.5 | -13.3 | ·
O=C(CSc1ncnc2ccccc12)Nc1ccc2c(c1)OCO2 | 64.9* | -3.4 | 17.8 | -36.6 | -13.5
Clc1ccc(Cn2cc(/C=N/n3cnnc3)c3ccccc32)c(Cl)c1 | 54.2* | · | · | · | 46.5
C=C(C)C(=O)OC1(C(F)(F)F)Oc2cc(C)ccc2NC1=O (stereo unspecified) | 10.4 | · | 93.0* | · | -0.4
O=C(NCC1CC1)[C@H]1[C@H](CO)[C@H]2Cn3c(ccc(C4=CCCCC4)c3=O)[C@H]2N1Cc1ccccc1F | · | 12.5 | · | 14.1 | ·
C[C@@H](NC(=O)C[C@@H]1CC[C@H]2[C@@H](COC[C@H](O)CN2Cc2ccc(C(F)(F)F)cc2)O1)c1ccccc1 | · | 11.8 | 23.6 | -11.7 | ·
Cc1ccccc1NC(=S)N(Cc1cccnc1)Cc1ccco1 | 59.7* | 2.1 | -10.2 | -5.3 | -20.1
N#CC1=C2N=C(N)c3c(sc4c3CCCCC4)N2C2=C(C(=O)CCC2)C1c1ccccc1 (stereo unspecified) | 47.1 | · | · | · | 54.0*
O=C(C[C@@H]1CC[C@@H]2[C@H](COC[C@H](O)CN2C(=O)Nc2ccc(C(F)(F)F)cc2)O1)NC1Cc2ccccc2C1 | · | 22.7 | -1.7 | -1.5 | ·
COc1ccc2cc3c(N)nn(C(=O)c4ccccc4[N+](=O)[O-])c3nc2c1 | 81.9* | -16.3 | -18.5 | · | 28.8
SMILES | TWEAK-Fn14 inh | EWS-Fli block | PAX8 reporter | LGR2 inh | TROY signal inh
C[C@@H]1CN([C@H](C)CO)S(=O)(=O)c2ccc(C#Cc3ccc(F)cc3)cc2O[C@@H]1CN(C)C(=O)NC1CCCCC1 | · | 11.4 | 58.3 | 22.5 | ·
CCn1c(Cl)c(C=O)s/c1=N\S(=O)(=O)c1ccccc1 | 98.9* | 14.1 | 9.6 | ? | 35.9
COc1ccc(C2c3ccc4ccccc4c3Oc3ncn(CCCN(C)C)c(=N)c32)cc1 (stereo unspecified) | -189.1 | 63.3* | 10.1 | -3.0 | -43.5
Cc1ccc2nc(NC(=S)NC(=O)c3ccco3)sc2c1 | 41.1 | -27.6 | 32.7 | 10.1 | 16.2
CCC(=O)Nc1ccc2oc(-c3cccc(C)c3)nc2c1 | 74.3* | · | · | · | 28.8
COc1ccccc1C#Cc1ccc([C@H]2[C@@H](C#N)N(C(=O)C3CC3)[C@H]2CO)cc1 | · | -26.0 | 66.4* | -16.1 | ·
C[C@@H]1CN([C@@H](C)CO)C(=O)c2cccc(NC(=O)NC3CCCCC3)c2O[C@H]1CN(C)S(=O)(=O)c1ccc(Cl)cc1 | · | 9.9 | -1.2 | -22.7 | ·
C[C@H](CO)N1C[C@H](C)[C@@H](CN(C)Cc2ccccc2F)Oc2ncc(C3=CCCC3)cc2C1=O | · | -23.6 | -4.9 | 11.0 | ·
O=C(OCC(=O)N1CCc2ccccc21)c1ccccc1[N+](=O)[O-] | 59.7* | -108.7 | -192.1 | 37.5 | 49.9
O=C(NC1CCCCCC1)C1c2ccccc2C(=O)N1Cc1cccs1 (stereo unspecified) | -7.0 | -4.9 | 91.3* | 17.7 | 14.8
COc1ccc(CN(C)C[C@H]2OCCCC[C@@H](C)Oc3ccc(NS(=O)(=O)c4ccc(OC)cc4)cc3C(=O)N([C@@H](C)CO)C[C@@H]2C)cc1 | · | 69.4* | 24.1 | 5.0 | ·
CN(C)C=NC(=O)c1[nH]c2ccc(Cl)cc2c1-c1ccccc1 | 69.3* | 2.5 | 56.9 | -2.5 | 42.6
O=C(C[C@@H]1CC[C@@H]2[C@H](COC[C@H](O)CN2C(=O)Nc2ccc(F)cc2)O1)NCC1CC1 | · | · | · | 18.9 | ·
CCCC#Cc1ccc2c(c1)O[C@H](CN(C)Cc1cccnc1)[C@H](C)CN([C@H](C)CO)S2(=O)=O | · | -1.5 | -11.2 | -0.5 | ·
Cc1ccc(S(=O)(=O)Nc2ccc3c(c2)C(=O)N([C@H](C)CO)C[C@H](C)[C@H](CN(C)Cc2ccc(C(F)(F)F)cc2)OCCCC[C@H](C)O3)cc1 | · | 37.4 | 115.1* | -2.4 | ·
COc1ccc(C(=O)/C=C/Nc2cccc(O)c2)cc1 | 51.9* | · | · | · | -50.4
Cc1ccc(S(=O)(=O)c2nc(S(C)(=O)=O)sc2NCC2CCCO2)cc1 (stereo unspecified) | 87.2* | · | · | · | ·
COc1ccc(-c2ccc3c(c2)[C@@H]2[C@@H](CCN2C(=O)C2CCOCC2)[C@H](CO)N3C)cc1 | · | -6.8 | 1.7 | -4.6 | ·
C[C@@H]1CN([C@@H](C)CO)C(=O)Cc2cc(NC(=O)c3ccncc3)ccc2O[C@@H]1CN(C)C(=O)Nc1ccccc1 | · | -132.8 | -16.0 | 2.3 | ·
O=C(NC1CCCC1)c1cc(COc2ccc3ncccc3c2)on1 | 24.6 | · | · | · | 29.2
O=C(CN1CCOCC1)N[C@H]1CC[C@@H](CCn2cc(C3CCCCC3)nn2)O[C@H]1CO | · | · | · | 11.3 | ·
c1csc(-c2ccc3ccccc3n2)c1 | -16.4 | · | · | · | -46.4
Cc1cc(N=O)c(C)cc1O | 33.9 | 2.0 | · | -3.5 | 7.1
